Measurements: PubChem BioAssay (NCATS)
Results filed as inconclusive are left out. Entries that show only a call come without a potency. The source made the active and inactive calls. Unless noted, the call rests on the fitted dose curve; in most records, active means well fitted curve in the direction sought with a large enough effect; inconclusive means small, poorly fitted or top-dose-only effect, or another doubt; inactive means no such curve, though single readings can be large; an effect the other way counts as inactive or inconclusive.

What was measured:
[1] = biological target: Calcium and integrin-binding protein 1 (Homo sapiens) (UniProt Q99828); experiment: Primary qHTS for Identification of Calcium Integrin Binding Protein 1 (CIB1) Competitor (AID 1508620)
Outline: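 Fluorescence polarization competition: GST-tagged CIB1 (1 uM final) preincubated with compound 15 min at room temperature, then FITC-labelled alphaIIb peptide (100 nM final) added. After 15 min at room temperature, polarization read at Ex 480/Em 540.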

[2] = biological target: Cytochrome P450 2D6 (Homo sapiens) (UniProt P10635); experiment: Cytochrome P450 family 2 subfamily D member 6 (CYP2D6) small molecule antagonists: luciferase biochemical (cell-free) qHTS assay (AID 1645840; active means well fitted curve in the direction sought with a large enough effect in the repeat runs; an effect the other way counts as inactive or inconclusive; further: nearly all actives have a fitted effect of over 55% in size)
Outline: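 P450-Glo CYP2D6 system: proluciferin substrate converted by enzyme to luciferin, read by luminescence proportional to activity. Enzyme-substrate mix with compound 10 min at room temperature, then NADPH regeneration 1 h before detection reagent.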
Potency means the concentration at half of the fitted maximal effect.

Chain of Cytochrome P450 2D6 (Homo sapiens) (P10635 whole entry, looked up): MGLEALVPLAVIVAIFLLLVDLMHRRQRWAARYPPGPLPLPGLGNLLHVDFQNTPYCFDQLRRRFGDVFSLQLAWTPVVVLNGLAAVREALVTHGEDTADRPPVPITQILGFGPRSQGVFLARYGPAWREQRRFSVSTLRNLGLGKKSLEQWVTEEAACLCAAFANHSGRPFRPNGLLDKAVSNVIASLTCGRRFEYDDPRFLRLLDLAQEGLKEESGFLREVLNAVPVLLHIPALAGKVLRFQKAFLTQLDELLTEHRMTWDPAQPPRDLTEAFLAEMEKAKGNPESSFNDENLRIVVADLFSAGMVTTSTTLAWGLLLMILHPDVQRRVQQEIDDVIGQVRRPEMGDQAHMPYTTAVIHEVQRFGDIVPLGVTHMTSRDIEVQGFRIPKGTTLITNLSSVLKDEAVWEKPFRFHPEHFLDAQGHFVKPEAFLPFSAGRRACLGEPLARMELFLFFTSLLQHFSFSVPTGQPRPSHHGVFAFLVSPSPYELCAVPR
Chain of Calcium and integrin-binding protein 1 (Homo sapiens) (Q99828 whole entry, looked up): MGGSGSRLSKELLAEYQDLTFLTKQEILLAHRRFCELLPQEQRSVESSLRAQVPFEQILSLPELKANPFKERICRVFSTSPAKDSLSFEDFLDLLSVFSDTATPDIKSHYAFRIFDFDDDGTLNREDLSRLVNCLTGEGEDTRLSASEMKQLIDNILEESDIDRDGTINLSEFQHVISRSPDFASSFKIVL

CC1CCCC(O)CC(=O)c2c(O)cc(O)cc2CC(=O)O1 (centres undefined)
Potency [1]: inactive

CC(=O)O[C@H]1[C@H](O)C[C@@]2(C)C(CC[C@]3(C)C2CC=C2C4CC(C)(C)CC[C@]4(C(=O)O)CC[C@]23C)C1(C)C (some centres undefined)
Potency [1]: inactive

COC(=O)C1=COC(O[C@@H]2O[C@H](CO[C@@H]3O[C@H](COC(=O)/C=C\c4ccc(O)cc4)[C@@H](O)[C@H](O)[C@H]3O)[C@@H](O)[C@H](O)[C@H]2O)C2C(CO)=CCC12 (some centres undefined)
Potency [1]: inactive

O=C(c1c(F)ccc(NS(=O)(=O)N2CC[C@@H](F)C2)c1F)c1c[nH]c2ncc(-c3cnc(C4CC4)nc3)cc12
Potency [1]: inactive

CCCCCCCCn1cc(CN(CC)CC)c2cc(-c3cnc(N)nc3)ccc21
Potency [1]: inactive

CCOC(=O)C1(CCOc2ccccc2)CCN(Cc2ccc(O)c(Cl)c2)CC1
Potency [1]: inactive

COC1CC(O[C@H]2CC[C@]3(C)C4CC[C@]5(C)C(C6=CC(=O)OC6)=CCC56OC46CC[C@@H]3C2)OC(C)C1O[C@@H]1O[C@H](CO[C@@H]2O[C@H](CO)[C@@H](O)[C@H](O)[C@H]2O)[C@@H](O)[C@H](O)[C@H]1O (some centres undefined)
Potency [1]: inactive

C=C1C(=O)OC2C1CCC1(C)C(O)CC=C(C)C21 (centres undefined)
Potency [1]: inactive

C=C1C(=O)O[C@@H]2C[C@H](C)[C@@H]3CC(=O)C(C)=C3C[C@H]12
Potency [1]: inactive

C=C1C(=O)OC2/C=C(\CO)CC/C=C(\C=O)C(O)C(OC(=O)C(C)CC)C12 (centres undefined)
Potency [1]: inactive

CC1(C)CCC(C)(C)c2cc(C#Cc3ccc(C(=O)O)cc3)ccc21
Potency [1]: inactive

Nc1c(S(=O)(=O)c2ccccc2)c2nc3ccccc3nc2n1-c1ccc(F)cc1
Potency [1]: inactive

CCC(C)C(=O)OC12C(OC(C)=O)C(C)C3(O)C(C=C(CO)CC4(O)C(=O)C(C)=CC43)C1C2(C)C (centres undefined)
Potency [1]: inactive

CCn1c(-c2nonc2N)nc2c(C#CC(C)(C)O)ncc(OCC3CCCNC3)c21 (centres undefined)
Potency [1]: inactive

O=c1cc(NCCCN[C@@H]2CCOc3c(Br)cc(Br)cc32)[nH]c2ccsc12
Potency [1]: inactive

O=C(NCCCNC(=O)c1ccc[nH]c1=O)c1cc(-c2ccccc2)on1
Potency [1]: inactive

C=C1C(=O)O[C@@H]2/C=C(\C)CC/C=C(/C=O)[C@H](OC)[C@@H](OC(=O)C(C)C)[C@@H]12
Potency [1]: inactive

NC(N)=N/N=C/c1ccccc1Cl
Potency [1]: inactive

Cc1sc2c(c1C)C(c1ccc(Cl)cc1)=N[C@H](CC(=O)NCCCCNC(=O)COc1cccc3c1C(=O)N([C@H]1CCC(=O)NC1=O)C3=O)c1nnc(C)n1-2
Potency [1]: inactive

CC(=O)OC1C(OC(=O)c2ccccc2)C2C(=C(C)CCC2(C)C)C23CCC(C)(C2)C(=O)CC13 (centres undefined)
Potency [1]: inactive

Cc1cc(C(=O)Nc2cc(Oc3ccc4nc(NC(=O)C5CC5)cn4n3)ccc2C)n(C)n1
Potency [1]: inactive

C=C(C)[C@@H]1CC=C(COC(=O)NC(=O)c2ncn3c(=O)n(C)nnc23)CC1
Potency [1]: inactive

Nc1nc(Cl)nc2c1ncn2C1OC(CO)C(O)C1F (centres undefined)
Potency [1]: inactive

Cc1cc2c(cc1N1C(=O)c3cccc4c(CCCO)ccc(c34)C1=O)n(C)c(=O)n2C
Potency [1]: inactive

CCCC(=O)C1(c2ccccc2)CCN(C(=O)[C@@H](Cc2ccc(OC)cc2)NC(=O)[C@@H](N)Cc2cncn2C)CC1
Potency [1]: inactive

CC1=C2C[C@@]3(C)C(CCC[C@@H]3C)C(O)C2OC1=O (some centres undefined)
Potency [1]: inactive

NCC(CNc1nc(Nc2cccc(NC(=O)N3CCCC3)c2)ncc1I)C(=O)c1cccs1 (centres undefined)
Potency [1]: inactive

COc1ccc(CCc2nc3cc(-c4c(C)noc4C)ccc3n2CC(C)N2CCOCC2)cc1Cl (centres undefined)
Potency [1]: inactive

Cc1cccc(-c2[nH]ncc2-c2ccc(F)c(-c3cnn(CCO)c3)c2)n1
Potency [1]: inactive

CC(=O)NC(C)c1cnc(-c2cnc(Oc3ccc(OC(C)C)cc3)s2)s1 (centres undefined)
Potency [1]: inactive

Cc1c(F)ccc(C(=O)Nc2cc([N+](=O)[O-])ccc2N2CCN(C)CC2)c1Cl
Potency [1]: inactive

CC(O)C(C)n1ncn(-c2ccc(N3CCN(c4ccc(OCC5COC(Cn6cncn6)(c6ccc(Cl)cc6Cl)O5)cc4)CC3)cc2)c1=O (centres undefined)
Potency [1]: inactive

CCC(C(C)O)n1ncn(-c2ccc(N3CCN(c4ccc(OCC5COC(Cn6cncn6)(c6ccc(F)cc6F)C5)cc4)CC3)cc2)c1=O (centres undefined)
Potency [1]: inactive

CC(=O)O[C@H]1C[C@H](OC(C)=O)[C@]2(C)[C@H](CC[C@@]34O[C@@H]3C3=C(C)C(=O)O[C@@H]3C[C@H]42)C1(C)C
Potency [1]: inactive

C=C1C(=O)O[C@@H]2C[C@H](C)C3=CC(=O)[C@H](O)[C@@]3(C)C[C@H]12
Potency [1]: inactive

C=C1C(=O)O[C@H]2CC(=C)[C@H]3CC[C@@](C)(O)[C@@H]3CC12 (some centres undefined)
Potency [1]: inactive

C=C(C)C(=O)O[C@H]1/C(C=O)=C\CC/C(CO)=C/[C@H]2OC(=O)C(=C)[C@@H]2[C@@H]1OC
Potency [1]: inactive

COc1ccc2nccc(C(=O)CC[C@@H]3CCN(CC#Cc4cc(F)cc(F)c4F)C[C@@H]3C(=O)O)c2c1
Potency [1]: inactive

C=C1C(=O)OC2/C=C(\COC(C)=O)CC/C=C(\C=O)CC(OC(=O)C(C)CC)C12 (centres undefined)
Potency [1]: inactive

C/C=C(/C)C(=O)O[C@H]1C=C(CO)C(=O)[C@H](OC(=O)/C(C)=C/CO)[C@H]1C(C)C
Potency [1]: inactive

CCN(Cc1cc(Nc2nc(C)cn3c(-c4cn[nH]c4)cnc23)sn1)C(C)(C)CO
Potency [1]: inactive

C1=Cc2ccccc2C(=C2CCN(CCCCc3nn[nH]n3)CC2)c2ccccc21
Potency [1]: inactive

CC(C)C(C)C(O)C1CC23CC(=O)C4(O)C(=C2CCC3C1C)C=CC1(O)CC(O)CCC14C (centres undefined)
Potency [1]: inactive

O=C(O)c1ccc(N2C(=O)/C(=C/c3ccc(-c4ccc([N+](=O)[O-])cc4)o3)C=C2c2ccccc2)cc1
Potency [1]: inactive

NS(=O)(=O)c1ccc(NC(=O)Nc2ccc(F)cc2)cc1
Potency [1]: inactive

COc1ccc(C[C@H]2COC(=O)[C@@H]2Cc2ccc(O[C@@H]3O[C@H](CO)[C@@H](O)[C@H](O)[C@H]3O)c(OC)c2)cc1OC
Potency [1]: inactive

C=C1CC[C@@H]2[C@](C)(CO)[C@H](O)CC[C@@]2(C)[C@@H]1/C=C/C1=CCOC1=O
Potency [1]: inactive

CC1=CC2/C=C(\C)CCC3OC(C)(C)OC3CCC(=O)C23C(=O)NC(CC(C)C)C3C1C (centres undefined)
Potency [1]: inactive

C=C1C(=O)O[C@@H]2[C@H]1CC(=O)[C@H](C)[C@@](O)(C(=O)/C=C/C)[C@H]2OC(=O)C(C)CC (some centres undefined)
Potency [1]: inactive

Cc1cc(-c2cnc(N)c3c(-c4ccc5scnc5c4)csc23)n(C)n1
Potency [1]: inactive

CC[C@@H](C)[C@@H]1OC2(C=C[C@H]1C)C[C@@H]1C[C@H](C/C=C(\C)[C@H](O[C@H]3C[C@H](OC)[C@H](O[C@H]4C[C@H](OC)[C@H](NC(C)=O)[C@H](C)O4)[C@H](C)O3)[C@H](C)/C=C/C=C3\CO[C@H]4[C@H](O)C(C)=C[C@@H](C(=O)O1)[C@@]34O)O2 (some centres undefined)
Potency [1]: inactive

Fc1ccc(-c2nc(-c3ccccc3F)[nH]c2-c2ccncc2)cc1
Potency [1]: inactive | Potency [2]: 1.2 µM (active)

Nc1nc(OCc2cc(Br)cs2)c2[nH]cnc2n1
Potency [1]: inactive | Potency [2]: 6.74 µM (active)

N#Cc1ccc2ncnc(NCCc3ccccc3)c2c1
Potency [1]: inactive | Potency [2]: 15.1 µM (active)

CN1CCN(C2=Nc3ccccc3Nc3ccc(OS(=O)(=O)C(F)(F)F)cc32)CC1
Potency [1]: inactive | Potency [2]: 3.38 µM (active)

OC(c1ccc(-c2ccc(CN3CCN(Cc4ccncc4)CC3)cc2)c(F)c1)(C(F)(F)F)C(F)(F)F
Potency [1]: inactive | Potency [2]: 3.38 µM (active)

CCNC(=O)N1CCCN(c2ccc(C(=O)NCCc3ccc(Cl)cc3Cl)cc2NC(=O)c2cccc(Cl)c2)CC1
Potency [1]: inactive | Potency [2]: 4.77 µM (active)

CCc1cc2c(cc1CC)CC(NCC(O)c1ccc(O)c3[nH]c(=O)ccc13)C2 (centres undefined)
Potency [1]: inactive | Potency [2]: 9.52 µM (active)

CCOc1nc(NC(=O)Cc2cc(OC)ccc2OC)cc(N)c1C#N
Potency [1]: inactive | Potency [2]: inactive

NC(=O)c1cnc(N[C@@H]2CCCC[C@H]2N)nc1Nc1cccc(-n2nccn2)c1
Potency [1]: inactive | Potency [2]: 19 µM (active)

O=C(C1CCCCC1)N(CCN1CCN(c2ccccc2O)CC1)c1ccccn1
Potency [1]: inactive | Potency [2]: 10.7 µM (active)

Cc1ccc(F)cc1S(=O)(=O)N[C@@H]1CCN(Cc2ccc(OC(C)C)cc2)C1
Potency [1]: inactive | Potency [2]: 0.0169 µM (active)

COc1cc(N2CCC(N)CC2)ccc1Nc1ncc(Cl)c(-c2c[nH]c3ccccc23)n1
Potency [1]: inactive | Potency [2]: 21.3 µM (active)

CC(=O)Nc1cccc(Nc2ncnc(N3CCC(OCc4ccc(OC(F)(F)F)cc4)CC3)n2)c1C
Potency [1]: inactive | Potency [2]: inactive

CCCc1cc(C)[nH]c(=O)c1CNC(=O)c1cc(-c2ccnc(N3CCN(C)CC3)c2)cc2c1cnn2C(C)C
Potency [1]: inactive | Potency [2]: 23.9 µM (active)

Nc1nc2c(s1)CCN(Cc1ccc(Cl)cc1)CC2
Potency [1]: inactive | Potency [2]: 1.9 µM (active)

CC1=C(C(=O)OC2CCCCC2)C(c2ccc([N+](=O)[O-])cc2)C2=C(CC(C)(C)CC2=O)N1 (centres undefined)
Potency [1]: 17.8 µM (active) | Potency [2]: 21.3 µM (active)

O=C(COc1ccc(C(=O)c2ccccc2)cc1)NC1CCN(Cc2ccccc2)CC1
Potency [1]: inactive | Potency [2]: 0.338 µM (active)

C[C@@H](NC(=O)C(=O)c1c[nH]c2ccc([N+](=O)[O-])cc12)c1ccccc1
Potency [1]: inactive | Potency [2]: inactive

O=C(N[C@H](Cc1cscn1)C(=O)N[C@@H](CC1CCCCC1)[C@@H](O)[C@@H](O)C1CC1)c1nc2ccccc2[nH]1
Potency [1]: inactive | Potency [2]: 19 µM (active)

CC(=O)NC[C@H]1CN(c2ccc(N3CCSCC3)c(F)c2)C(=O)O1
Potency [1]: inactive | Potency [2]: inactive

CN(C)C(=O)Nc1cccc(-c2ccc(N(C)C)cc2)c1
Potency [1]: inactive | Potency [2]: 21.3 µM (active)

CCN(CCNC(=O)Nc1ccccc1Br)c1cccc(C)c1
Potency [1]: inactive | Potency [2]: 1.9 µM (active)

O=C(NCc1cccs1)c1cc2nc(-c3ccco3)cc(C(F)(F)Cl)n2n1
Potency [1]: inactive | Potency [2]: 7.56 µM (active)

C=CC(=O)N1CCN(C(=O)CNc2cc(-c3ccccc3Cl)c(Cl)cc2OC)CC1
Potency [1]: inactive | Potency [2]: 12 µM (active)
